Experimental data as given in PMC7862700, “An all-to-all approach to the identification of sequence-specific readers for epigenetic DNA modifications on cytosine”.

Assays:
Experiment in all cases: DAPPL (digital affinity profiling via proximity ligation, sequencing); 10 mM Tris-HCl pH 7.5, 50 mM NaCl, 1 mM DTT, 4% glycerol, room temperature, 30 min; GST-TFs on glutathione beads, 16-mer random dsDNA library, 0.1% formaldehyde crosslink after washing; high values mean tight binding
FEV = target: T1, FEV (Homo sapiens, UniProt Q99581 1-238); details: protein: recombinant; tags: N-terminal GST; dsDNA, one strand shown
T1 sequence: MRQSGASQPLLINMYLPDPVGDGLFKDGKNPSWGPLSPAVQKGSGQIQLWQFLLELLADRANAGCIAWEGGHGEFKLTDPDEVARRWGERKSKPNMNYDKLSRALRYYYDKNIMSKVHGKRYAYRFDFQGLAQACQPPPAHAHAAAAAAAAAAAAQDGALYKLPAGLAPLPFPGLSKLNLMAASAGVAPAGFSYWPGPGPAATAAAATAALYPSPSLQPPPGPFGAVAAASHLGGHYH
In short: (§1)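 Each value of binding signal is a hexamer's read frequency for a factor divided by the same hexamer's frequency in the tag-only sample. Barcoded, bead-captured GST fusions of human transcription factors made in yeast were pooled with that sample and incubated with 200 nmole of a random double-stranded 16-mer DNA library in Tris/NaCl/DTT/glycerol buffer at room temperature for 30 min. Washing, 0.1% formaldehyde crosslinking, proximity ligation, PCR and Illumina NextSeq500 sequencing followed.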

ETV5 = ETV5 (Homo sapiens, UniProt P41161 1-510); details: protein: recombinant; tags: N-terminal GST; dsDNA, one strand shown
Sequence of ETV5 (P41161 whole entry): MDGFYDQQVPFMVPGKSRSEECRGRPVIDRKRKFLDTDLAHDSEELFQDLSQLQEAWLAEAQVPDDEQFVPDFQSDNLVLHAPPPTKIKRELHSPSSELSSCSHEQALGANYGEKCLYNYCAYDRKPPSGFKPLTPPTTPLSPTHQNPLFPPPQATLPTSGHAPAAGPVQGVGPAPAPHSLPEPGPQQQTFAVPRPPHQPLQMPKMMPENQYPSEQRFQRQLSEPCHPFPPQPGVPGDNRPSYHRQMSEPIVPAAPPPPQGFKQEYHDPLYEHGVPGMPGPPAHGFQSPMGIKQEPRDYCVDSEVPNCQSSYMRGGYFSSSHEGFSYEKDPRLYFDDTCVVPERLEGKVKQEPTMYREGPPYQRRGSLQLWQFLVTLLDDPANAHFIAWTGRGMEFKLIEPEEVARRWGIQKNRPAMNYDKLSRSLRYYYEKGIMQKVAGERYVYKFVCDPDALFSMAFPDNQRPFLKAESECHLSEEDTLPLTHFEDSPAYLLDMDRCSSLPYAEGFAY
In short: as §1

HSF1 = HSF1 (Homo sapiens, UniProt Q00613 1-529); details: protein: recombinant; tags: N-terminal GST; chain copies: 3; dsDNA, one strand shown
Sequence of HSF1 (Q00613 whole entry): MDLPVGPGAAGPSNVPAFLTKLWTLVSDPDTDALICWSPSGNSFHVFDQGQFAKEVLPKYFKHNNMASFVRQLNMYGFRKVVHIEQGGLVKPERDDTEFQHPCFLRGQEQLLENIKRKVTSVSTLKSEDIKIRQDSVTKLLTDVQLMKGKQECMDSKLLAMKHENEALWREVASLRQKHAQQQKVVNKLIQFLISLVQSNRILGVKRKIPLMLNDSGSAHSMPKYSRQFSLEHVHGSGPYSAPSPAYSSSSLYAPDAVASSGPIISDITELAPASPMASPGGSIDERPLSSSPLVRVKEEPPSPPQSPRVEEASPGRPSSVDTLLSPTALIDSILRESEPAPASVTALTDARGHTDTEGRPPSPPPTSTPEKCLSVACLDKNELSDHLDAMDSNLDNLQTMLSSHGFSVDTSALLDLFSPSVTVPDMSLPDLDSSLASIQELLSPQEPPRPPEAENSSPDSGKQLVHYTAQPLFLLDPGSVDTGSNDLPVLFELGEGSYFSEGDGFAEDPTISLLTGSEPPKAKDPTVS
In short: as §1

SPIC = target: T2, SPIC (Homo sapiens, UniProt Q8N5J4 1-248); details: protein: recombinant; tags: N-terminal GST; dsDNA, one strand shown
T2 sequence: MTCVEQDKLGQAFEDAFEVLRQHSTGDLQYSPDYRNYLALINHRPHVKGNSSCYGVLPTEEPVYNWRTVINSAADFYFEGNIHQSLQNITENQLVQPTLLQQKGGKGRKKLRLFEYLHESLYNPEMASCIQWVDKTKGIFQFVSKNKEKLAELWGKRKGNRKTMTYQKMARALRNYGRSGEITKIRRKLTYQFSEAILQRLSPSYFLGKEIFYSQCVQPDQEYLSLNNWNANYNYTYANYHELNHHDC
In short: as §1

ELF4 = ELF4 (Homo sapiens, UniProt Q99607 1-663); details: protein: recombinant; tags: N-terminal GST; dsDNA, one strand shown
Sequence of ELF4 (Q99607 whole entry): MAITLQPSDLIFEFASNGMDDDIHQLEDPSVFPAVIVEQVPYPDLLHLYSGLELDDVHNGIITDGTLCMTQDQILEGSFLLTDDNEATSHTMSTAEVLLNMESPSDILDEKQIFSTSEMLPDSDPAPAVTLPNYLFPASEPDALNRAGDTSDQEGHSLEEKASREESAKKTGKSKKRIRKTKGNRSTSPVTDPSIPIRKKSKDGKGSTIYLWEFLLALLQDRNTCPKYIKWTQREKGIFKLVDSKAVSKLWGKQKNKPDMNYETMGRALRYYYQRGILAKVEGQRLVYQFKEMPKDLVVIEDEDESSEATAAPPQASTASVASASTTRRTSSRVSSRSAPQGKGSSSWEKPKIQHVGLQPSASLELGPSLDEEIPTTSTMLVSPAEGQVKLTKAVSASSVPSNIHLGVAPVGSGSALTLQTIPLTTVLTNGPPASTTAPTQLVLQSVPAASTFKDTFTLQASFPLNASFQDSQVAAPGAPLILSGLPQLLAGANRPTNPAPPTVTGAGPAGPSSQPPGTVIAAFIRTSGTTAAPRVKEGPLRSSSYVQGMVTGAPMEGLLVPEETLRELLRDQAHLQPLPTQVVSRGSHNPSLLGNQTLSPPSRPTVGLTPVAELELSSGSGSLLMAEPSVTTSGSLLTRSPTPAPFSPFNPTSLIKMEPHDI
In short: as §1

ELK4 = target: T3, ELK4 (Homo sapiens, UniProt P28324-2 1-405); details: protein: recombinant; tags: N-terminal GST; dsDNA, one strand shown
T3 sequence: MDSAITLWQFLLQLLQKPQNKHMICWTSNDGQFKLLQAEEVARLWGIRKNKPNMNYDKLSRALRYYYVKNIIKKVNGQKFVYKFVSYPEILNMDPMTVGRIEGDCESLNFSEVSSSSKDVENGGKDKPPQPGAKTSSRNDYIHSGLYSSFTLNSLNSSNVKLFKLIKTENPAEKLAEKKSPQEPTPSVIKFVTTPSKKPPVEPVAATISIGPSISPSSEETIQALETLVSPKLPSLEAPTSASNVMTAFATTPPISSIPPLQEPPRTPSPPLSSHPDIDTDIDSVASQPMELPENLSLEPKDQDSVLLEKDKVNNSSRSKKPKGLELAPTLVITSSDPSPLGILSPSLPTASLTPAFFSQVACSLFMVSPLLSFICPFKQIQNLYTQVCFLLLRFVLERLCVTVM
In short: as §1

ETV2 = target: T4, ETV2 (Homo sapiens, UniProt O00321 1-342); details: protein: recombinant; tags: N-terminal GST; dsDNA, one strand shown
T4 sequence: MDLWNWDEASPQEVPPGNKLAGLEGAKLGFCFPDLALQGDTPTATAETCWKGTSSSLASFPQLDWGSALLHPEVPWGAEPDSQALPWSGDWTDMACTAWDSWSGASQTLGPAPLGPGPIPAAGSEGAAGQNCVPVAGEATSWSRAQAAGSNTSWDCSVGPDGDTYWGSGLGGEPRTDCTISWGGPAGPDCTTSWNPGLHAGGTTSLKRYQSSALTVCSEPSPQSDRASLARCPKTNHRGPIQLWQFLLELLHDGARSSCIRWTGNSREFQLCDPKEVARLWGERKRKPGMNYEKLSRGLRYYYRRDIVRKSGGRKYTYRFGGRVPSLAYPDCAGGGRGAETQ
In short: as §1

ELF3 = target: T5, ELF3 (Homo sapiens, UniProt P78545 1-371); details: protein: recombinant; tags: N-terminal GST; dsDNA, one strand shown
T5 sequence: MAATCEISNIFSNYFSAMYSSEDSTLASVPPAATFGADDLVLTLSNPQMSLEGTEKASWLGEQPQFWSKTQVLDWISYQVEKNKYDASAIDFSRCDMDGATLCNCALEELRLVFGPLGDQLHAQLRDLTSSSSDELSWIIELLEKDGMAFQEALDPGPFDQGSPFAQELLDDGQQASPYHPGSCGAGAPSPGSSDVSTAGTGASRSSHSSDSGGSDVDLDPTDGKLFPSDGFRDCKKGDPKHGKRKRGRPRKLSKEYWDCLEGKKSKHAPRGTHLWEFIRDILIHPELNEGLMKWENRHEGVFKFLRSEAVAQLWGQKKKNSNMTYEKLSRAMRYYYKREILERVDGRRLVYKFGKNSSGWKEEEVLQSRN
In short: as §1

CRX = CRX (Homo sapiens, UniProt O43186 1-299); details: protein: recombinant; tags: N-terminal GST; dsDNA, one strand shown
Sequence of CRX (O43186 whole entry): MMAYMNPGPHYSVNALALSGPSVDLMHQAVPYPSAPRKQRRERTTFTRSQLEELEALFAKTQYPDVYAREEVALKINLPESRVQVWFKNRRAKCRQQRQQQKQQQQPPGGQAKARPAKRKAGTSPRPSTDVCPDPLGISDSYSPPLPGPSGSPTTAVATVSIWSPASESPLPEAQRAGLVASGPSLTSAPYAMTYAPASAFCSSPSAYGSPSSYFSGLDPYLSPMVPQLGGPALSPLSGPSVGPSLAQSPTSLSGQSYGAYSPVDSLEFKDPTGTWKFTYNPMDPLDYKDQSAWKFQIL
In short: as §1

ETV1 = ETV1 (Homo sapiens, UniProt P50549 1-477); details: protein: recombinant; tags: N-terminal GST; dsDNA, one strand shown
Sequence of ETV1 (P50549 whole entry): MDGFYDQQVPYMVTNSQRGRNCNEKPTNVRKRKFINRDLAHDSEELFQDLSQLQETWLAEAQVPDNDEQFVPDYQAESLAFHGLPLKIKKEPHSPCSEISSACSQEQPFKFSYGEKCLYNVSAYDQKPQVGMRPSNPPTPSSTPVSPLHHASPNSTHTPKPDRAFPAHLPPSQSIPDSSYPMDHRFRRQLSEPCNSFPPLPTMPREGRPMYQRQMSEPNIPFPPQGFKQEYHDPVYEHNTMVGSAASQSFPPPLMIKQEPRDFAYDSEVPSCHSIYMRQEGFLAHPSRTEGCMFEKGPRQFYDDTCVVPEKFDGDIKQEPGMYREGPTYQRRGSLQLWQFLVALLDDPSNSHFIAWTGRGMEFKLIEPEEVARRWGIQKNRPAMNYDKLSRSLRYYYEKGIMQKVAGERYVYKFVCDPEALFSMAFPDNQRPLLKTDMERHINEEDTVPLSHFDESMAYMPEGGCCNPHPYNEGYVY
In short: as §1

ERF = target: T6, ERF (Homo sapiens, UniProt P50548 1-548); details: protein: recombinant; tags: N-terminal GST; dsDNA, one strand shown
T6 sequence: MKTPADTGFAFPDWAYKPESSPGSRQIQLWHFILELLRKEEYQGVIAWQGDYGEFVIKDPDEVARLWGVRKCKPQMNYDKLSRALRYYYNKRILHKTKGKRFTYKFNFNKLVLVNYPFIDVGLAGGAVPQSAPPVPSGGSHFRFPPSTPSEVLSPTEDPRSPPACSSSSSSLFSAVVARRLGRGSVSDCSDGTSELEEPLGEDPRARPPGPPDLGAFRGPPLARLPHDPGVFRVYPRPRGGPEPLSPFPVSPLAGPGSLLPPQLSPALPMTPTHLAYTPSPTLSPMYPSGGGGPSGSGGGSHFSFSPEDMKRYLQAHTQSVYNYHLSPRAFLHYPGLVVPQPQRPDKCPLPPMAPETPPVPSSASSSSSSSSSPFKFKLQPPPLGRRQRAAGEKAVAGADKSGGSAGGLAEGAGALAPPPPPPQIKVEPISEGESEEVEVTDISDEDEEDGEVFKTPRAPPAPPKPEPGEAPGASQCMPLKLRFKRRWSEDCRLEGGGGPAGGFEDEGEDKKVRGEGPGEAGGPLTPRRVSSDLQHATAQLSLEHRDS
In short: as §1

ETV3L = target: T7, ETV3L (Homo sapiens, UniProt Q6ZN32 1-361); details: protein: recombinant; tags: N-terminal GST; dsDNA, one strand shown
T7 sequence: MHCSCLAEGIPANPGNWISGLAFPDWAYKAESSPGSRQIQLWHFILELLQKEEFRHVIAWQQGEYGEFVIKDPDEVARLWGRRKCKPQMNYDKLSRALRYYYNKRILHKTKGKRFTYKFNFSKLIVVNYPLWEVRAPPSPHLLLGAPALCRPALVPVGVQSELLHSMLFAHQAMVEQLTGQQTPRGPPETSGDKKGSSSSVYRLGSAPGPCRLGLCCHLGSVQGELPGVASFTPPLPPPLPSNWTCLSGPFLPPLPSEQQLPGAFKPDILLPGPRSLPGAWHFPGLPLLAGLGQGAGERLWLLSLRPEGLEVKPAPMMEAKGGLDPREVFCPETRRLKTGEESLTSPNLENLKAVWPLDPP
In short: as §1

ETS2 = target: T8, ETS2 (Homo sapiens, UniProt P15036 1-469); details: protein: recombinant; tags: N-terminal GST; dsDNA, one strand shown
T8 sequence: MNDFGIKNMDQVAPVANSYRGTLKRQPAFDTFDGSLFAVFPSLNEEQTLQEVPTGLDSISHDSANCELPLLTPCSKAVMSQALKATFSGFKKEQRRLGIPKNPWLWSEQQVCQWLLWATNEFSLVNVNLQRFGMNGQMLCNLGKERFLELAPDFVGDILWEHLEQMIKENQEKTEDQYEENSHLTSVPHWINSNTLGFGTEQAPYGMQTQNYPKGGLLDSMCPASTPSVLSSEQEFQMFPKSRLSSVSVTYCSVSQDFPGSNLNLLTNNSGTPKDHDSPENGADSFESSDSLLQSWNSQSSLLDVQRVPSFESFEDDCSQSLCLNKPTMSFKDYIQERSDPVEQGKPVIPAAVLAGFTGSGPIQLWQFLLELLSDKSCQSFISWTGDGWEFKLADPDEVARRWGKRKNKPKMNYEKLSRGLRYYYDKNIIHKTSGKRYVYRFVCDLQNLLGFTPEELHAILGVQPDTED
In short: as §1

SPDEF = target: T9, SPDEF (Homo sapiens, UniProt O95238 1-335); details: protein: recombinant; tags: N-terminal GST; dsDNA, one strand shown
T9 sequence: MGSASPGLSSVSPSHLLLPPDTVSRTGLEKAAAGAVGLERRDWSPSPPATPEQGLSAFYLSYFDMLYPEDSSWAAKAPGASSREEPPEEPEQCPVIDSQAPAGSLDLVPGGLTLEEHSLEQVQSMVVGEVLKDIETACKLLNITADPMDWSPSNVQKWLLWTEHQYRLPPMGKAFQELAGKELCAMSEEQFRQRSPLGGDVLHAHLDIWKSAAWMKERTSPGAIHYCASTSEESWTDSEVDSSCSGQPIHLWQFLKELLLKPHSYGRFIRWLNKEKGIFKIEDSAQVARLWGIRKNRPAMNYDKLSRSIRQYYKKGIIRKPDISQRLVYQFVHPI
In short: as §1

ETV7 = target: T10, ETV7 (Homo sapiens, UniProt Q9Y603 1-341); details: protein: recombinant; tags: N-terminal GST; dsDNA, one strand shown
T10 sequence: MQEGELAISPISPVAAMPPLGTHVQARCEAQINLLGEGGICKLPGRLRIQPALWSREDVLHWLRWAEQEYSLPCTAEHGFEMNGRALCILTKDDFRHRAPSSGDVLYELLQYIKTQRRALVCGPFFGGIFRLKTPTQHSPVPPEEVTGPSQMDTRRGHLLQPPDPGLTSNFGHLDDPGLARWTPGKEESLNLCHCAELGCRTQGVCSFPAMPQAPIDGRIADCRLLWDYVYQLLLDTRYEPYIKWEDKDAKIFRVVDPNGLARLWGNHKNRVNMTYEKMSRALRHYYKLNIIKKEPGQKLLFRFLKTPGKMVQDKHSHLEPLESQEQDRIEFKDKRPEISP
In short: as §1

ELF5 = target: T11, ELF5 (Homo sapiens, UniProt Q9UKW6-2 1-255); details: protein: recombinant; tags: N-terminal GST; dsDNA, one strand shown
T11 sequence: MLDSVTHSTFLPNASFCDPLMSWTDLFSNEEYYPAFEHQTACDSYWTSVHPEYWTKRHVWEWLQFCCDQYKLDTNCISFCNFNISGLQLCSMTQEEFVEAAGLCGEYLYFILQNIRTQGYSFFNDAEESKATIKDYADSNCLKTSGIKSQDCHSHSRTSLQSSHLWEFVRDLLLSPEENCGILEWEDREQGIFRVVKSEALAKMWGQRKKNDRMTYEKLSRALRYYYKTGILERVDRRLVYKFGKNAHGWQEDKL
In short: as §1

ETV3 = target: T12, ETV3 (Homo sapiens, UniProt P41162-2 1-143); details: protein: recombinant; tags: N-terminal GST; dsDNA, one strand shown
T12 sequence: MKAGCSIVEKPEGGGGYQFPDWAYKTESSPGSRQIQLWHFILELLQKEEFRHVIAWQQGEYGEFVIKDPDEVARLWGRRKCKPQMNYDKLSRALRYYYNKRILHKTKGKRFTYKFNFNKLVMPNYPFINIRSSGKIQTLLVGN
In short: as §1

ETV6 = ETV6 (Homo sapiens, UniProt P41212 1-452); details: protein: recombinant; tags: N-terminal GST; dsDNA, one strand shown
Sequence of ETV6 (P41212 whole entry): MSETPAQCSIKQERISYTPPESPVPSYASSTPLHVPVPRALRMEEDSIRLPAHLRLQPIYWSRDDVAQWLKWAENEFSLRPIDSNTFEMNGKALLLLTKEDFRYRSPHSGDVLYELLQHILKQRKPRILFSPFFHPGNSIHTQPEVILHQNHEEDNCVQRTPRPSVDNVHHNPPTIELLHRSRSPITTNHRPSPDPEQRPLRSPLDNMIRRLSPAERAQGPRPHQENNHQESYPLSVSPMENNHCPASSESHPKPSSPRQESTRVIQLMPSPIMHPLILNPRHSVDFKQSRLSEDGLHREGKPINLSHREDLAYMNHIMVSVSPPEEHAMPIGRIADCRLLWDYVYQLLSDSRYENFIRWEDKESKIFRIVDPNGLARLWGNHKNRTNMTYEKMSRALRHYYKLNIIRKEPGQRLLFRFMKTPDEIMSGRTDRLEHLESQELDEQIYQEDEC
In short: as §1

Sequence	binding signal (FEV)	binding signal (ETV5)	binding signal (HSF1)	binding signal (SPIC)	binding signal (ELF4)	binding signal (ELK4)	binding signal (ETV2)	binding signal (ELF3)	binding signal (CRX)	binding signal (ETV1)	binding signal (ERF)	binding signal (ETV3L)	binding signal (ETS2)	binding signal (SPDEF)	binding signal (ETV7)	binding signal (ELF5)	binding signal (ETV3)	binding signal (ETV6)
ACCCTT	1.21 fold enrichment (6-mer frequency, TF over GST control)	1.25 fold enrichment (6-mer frequency, TF over GST control)	1.09 fold enrichment (6-mer frequency, TF over GST control)	1.02 fold enrichment (6-mer frequency, TF over GST control)	1.26 fold enrichment (6-mer frequency, TF over GST control)	1.08 fold enrichment (6-mer frequency, TF over GST control)	1.33 fold enrichment (6-mer frequency, TF over GST control)	1.23 fold enrichment (6-mer frequency, TF over GST control)	1.15 fold enrichment (6-mer frequency, TF over GST control)	1.18 fold enrichment (6-mer frequency, TF over GST control)	1.2 fold enrichment (6-mer frequency, TF over GST control)	1.21 fold enrichment (6-mer frequency, TF over GST control)	1.1 fold enrichment (6-mer frequency, TF over GST control)	1.2 fold enrichment (6-mer frequency, TF over GST control)	1.1 fold enrichment (6-mer frequency, TF over GST control)	1.19 fold enrichment (6-mer frequency, TF over GST control)	1.19 fold enrichment (6-mer frequency, TF over GST control)	1.15 fold enrichment (6-mer frequency, TF over GST control)
CTACTT	2.08 fold enrichment (6-mer frequency, TF over GST control)	1.78 fold enrichment (6-mer frequency, TF over GST control)	1.44 fold enrichment (6-mer frequency, TF over GST control)	1.89 fold enrichment (6-mer frequency, TF over GST control)	1.82 fold enrichment (6-mer frequency, TF over GST control)	1.87 fold enrichment (6-mer frequency, TF over GST control)	1.84 fold enrichment (6-mer frequency, TF over GST control)	1.89 fold enrichment (6-mer frequency, TF over GST control)	1.78 fold enrichment (6-mer frequency, TF over GST control)	1.89 fold enrichment (6-mer frequency, TF over GST control)	1.85 fold enrichment (6-mer frequency, TF over GST control)	1.84 fold enrichment (6-mer frequency, TF over GST control)	1.95 fold enrichment (6-mer frequency, TF over GST control)	1.79 fold enrichment (6-mer frequency, TF over GST control)	1.8 fold enrichment (6-mer frequency, TF over GST control)	2 fold enrichment (6-mer frequency, TF over GST control)	1.76 fold enrichment (6-mer frequency, TF over GST control)	2.02 fold enrichment (6-mer frequency, TF over GST control)
